Test results: PubChem BioAssay (NCATS)
Where “and” joins values, the source holds several entries; their conditions need not be identical. Equal entries are not always repeated. Inconclusive results are not listed. A call without a number means that no potency is given here. Calls of active or inactive are those of the source. Calls come from the whole dose curve; as a rule, active = well fitted curve in the direction sought with a large enough effect; inconclusive = small, poorly fitted or top-dose-only effect, or another doubt; inactive = no such curve, though single readings can be large; an effect the other way counts as inactive or inconclusive.

Tests used:
[1] = qHTS of pediatric cancer cell lines to identify multiple opportunities for drug repurposing: Primary screen for SJ-GBM2 cells (AID 1347091); note: potency is the fitted concentration of half-maximal effect
Outline: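 Eight- or eleven-point concentration series, 48 h treatment at 37 degrees C in growth media; readout CellTiter-Glo luminescence. Potency and efficacy were taken from the concentration-response curves.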

[2] = qHTS of pediatric cancer cell lines to identify multiple opportunities for drug repurposing: Primary screen for SK-N-MC cells (AID 1347093); note: potency is the fitted concentration of half-maximal effect
Outline: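 Metabolically active cells were quantified by ATP-dependent luminescence (CellTiter-Glo, 15 min at room temperature) following 48 h treatment. Cells had been plated at 500-1,000 per well and settled for 5 h beforehand.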

[3] = qHTS of pediatric cancer cell lines to identify multiple opportunities for drug repurposing: Primary screen for BT-37 cells (AID 1347094); note: potency is the fitted concentration of half-maximal effect
Outline: (§1)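 Plated cells (500-1,000 per well, growth media) were allowed to settle for 5 hours, treated with compound dilutions for 48 hours, then lysed with CellTiter-Glo for 15 min at room temperature before luminescence reading.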

[4] = qHTS of pediatric cancer cell lines to identify multiple opportunities for drug repurposing: Primary screen for NB-EBc1 cells (AID 1347095); note: potency is the fitted concentration of half-maximal effect
Outline: as §1

[5] = qHTS of pediatric cancer cell lines to identify multiple opportunities for drug repurposing: Primary screen for U-2 OS cells (AID 1347096); note: nearly all actives have a fitted effect of over 50% in size; note: potency is the fitted concentration of half-maximal effect
Outline: (§2)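 Cells (500-1,000/well) in growth media were settled 5 h at 37 degrees C, then given compounds for 48 h. Viability was read as CellTiter-Glo luminescence. Primary runs used MIPE at 11 points (0.78 nM-46 µM) and NPC at 8 points (0.59 nM-46 µM); follow-ups used 11 points.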

[6] = qHTS of pediatric cancer cell lines to identify multiple opportunities for drug repurposing: Primary screen for Saos-2 cells (AID 1347097); note: nearly all actives have a fitted effect of over 40% in size; note: potency is the fitted concentration of half-maximal effect
Outline: as §1

[7] = qHTS of pediatric cancer cell lines to identify multiple opportunities for drug repurposing: Primary screen for SK-N-SH cells (AID 1347098); note: nearly all actives have a fitted effect of over 65% in size; note: potency is the fitted concentration of half-maximal effect
Outline: (§3)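 Cells (500-1,000/well) rested 5 h, then received compounds for 48 h; metabolically active cells were measured by CellTiter-Glo luminescence. Final concentrations spanned up to 46 µM (MIPE, 11-point) or 0.59 nM-46 µM (NPC, 8-point) in primary screens, 11-point in follow-ups.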

[8] = qHTS of pediatric cancer cell lines to identify multiple opportunities for drug repurposing: Primary screen for NB1643 cells (AID 1347099); note: nearly all actives have a fitted effect of over 50% in size; note: potency is the fitted concentration of half-maximal effect
Outline: as §1

[9] = qHTS of pediatric cancer cell lines to identify multiple opportunities for drug repurposing: Primary screen for Rh18 cells (AID 1347102); note: nearly all actives have a fitted effect of over 65% in size; note: potency is the fitted concentration of half-maximal effect
Outline: as §2

[10] = qHTS of pediatric cancer cell lines to identify multiple opportunities for drug repurposing: Primary screen for MG 63 (6-TG R) cells (AID 1347105); note: nearly all actives have a fitted effect of over 50% in size; note: potency is the fitted concentration of half-maximal effect
Outline: as §1

[11] = qHTS of pediatric cancer cell lines to identify multiple opportunities for drug repurposing: Primary screen for control Hh wild type fibroblast cells (AID 1347106);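 note: series mostly up to about 46 µM; a drop in luminescence marks cytotoxicity and a rise apparent proliferation; nearly all actives have a fitted effect of over 55% in size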
Outline: as §2

[12] = qHTS of pediatric cancer cell lines to identify multiple opportunities for drug repurposing: Primary screen for Rh30 cells (AID 1347107); note: series mostly up to about 46 µM; nearly all actives have a fitted effect of over 75% in size
Outline: as §2

[13] = qHTS of pediatric cancer cell lines to identify multiple opportunities for drug repurposing: Primary screen for Rh41 cells (AID 1347108); note: nearly all actives have a fitted effect of over 70% in size; note: potency is the fitted concentration of half-maximal effect
Outline: as §1

[14] = qHTS of pediatric cancer cell lines to identify multiple opportunities for drug repurposing: Confirmatory screen for NB1643 cells (AID 1347109); note: nearly all actives have a fitted effect of over 45% in size
Outline: as §2

[15] = qHTS of pediatric cancer cell lines to identify multiple opportunities for drug repurposing: Confirmatory screen for A673 cells (AID 1347110);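 note: cells exposed to compound for 48 h before the viability read; nearly all actives have a fitted effect of over 65% in size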; note: potency is the fitted concentration of half-maximal effect
Outline: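 Forty-eight-hour viability assay. Follow-up compounds ran at 11-point dilutions; positive control bortezomib at 2.3 uM final, neutral control DMSO.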

[16] = qHTS of pediatric cancer cell lines to identify multiple opportunities for drug repurposing: Primary screen for LAN-5 cells (AID 1347100); note: potency is the fitted concentration of half-maximal effect
Outline: as §2

[17] = qHTS of pediatric cancer cell lines to identify multiple opportunities for drug repurposing: Primary screen for BT-12 cells (AID 1347101); note: nearly all actives have a fitted effect of over 25% in size; note: potency is the fitted concentration of half-maximal effect
Outline: as §3

[18] = qHTS of pediatric cancer cell lines to identify multiple opportunities for drug repurposing: Primary screen for OHS-50 cells (AID 1347103); note: nearly all actives have a fitted effect of over 40% in size; note: potency is the fitted concentration of half-maximal effect
Outline: as §3

[19] = qHTS of pediatric cancer cell lines to identify multiple opportunities for drug repurposing: Primary screen for RD cells (AID 1347104); note: nearly all actives have a fitted effect of over 55% in size; note: potency is the fitted concentration of half-maximal effect
Outline: as §1

[20] = qHTS of pediatric cancer cell lines to identify multiple opportunities for drug repurposing: Primary screen for A673 cells (AID 1347092); note: nearly all actives have a fitted effect of over 45% in size; note: potency is the fitted concentration of half-maximal effect
Outline: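 Titration-based qHTS on A673 cells: MIPE compounds spanned 11 points (0.78 nM to 46 µM final), NPC compounds 8 points (0.59 nM to 46 µM final). Viability after 48 h was measured by ATP luminescence.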

Row | SMILES | Potency [1] | Potency [2] | Potency [3] | Potency [4] | Potency [5] | Potency [6] | Potency [7] | Potency [8] | Potency [9] | Potency [10] | Potency [11] | Potency [12] | Potency [13] | Potency [14] | Potency [15] | Potency [16] | Potency [17] | Potency [18] | Potency [19] | Potency [20]
1 | CCC(C)n1ncn(-c2ccc(N3CCN(c4ccc(OC[C@H]5CO[C@](Cn6cncn6)(c6ccc(Cl)cc6Cl)O5)cc4)CC3)cc2)c1=O (some centres not stated) | 1.66 µM (active) | 1.48 µM (active) | inactive | 1.05 µM (active) | inactive | inactive | inactive | inactive | inactive | inactive | inactive | inactive | inactive | inactive | inactive |  |  |  |  | 
2 | CC(C)(C)NCC(O)c1ccc(O)c(CO)c1 (configuration not stated) | inactive | inactive | inactive | inactive | inactive | inactive | inactive | inactive | inactive | inactive | inactive | inactive | inactive |  |  | inactive | inactive | inactive | inactive | 
3 | Cc1cc2c(F)c(Oc3ncnn4cc(OC[C@@H](C)O)c(C)c34)ccc2[nH]1 | 10.5 µM (active) | 0.264 µM (active) | 27.3 µM (active) | 13.2 µM (active) |  | 18.7 µM (active) | 24.1 µM (active) |  |  |  | inactive |  |  |  |  | 20.9 µM (active) |  | 30.6 µM (active) |  | 
4 | Cn1c(=O)c(F)c(Nc2ccc(I)cc2F)c2c(=O)n(C[C@@H](O)CO)cnc21 | inactive |  |  |  | 5.9 µM (active) |  | 6.81 µM (active) |  | 20.9 µM (active) | inactive |  | inactive |  |  |  |  |  | inactive | 0.0296 µM (active) | inactive
5 | CCC(C)(C)C(=O)O[C@H]1C[C@@H](C)C=C2C=C[C@H](C)[C@H](CC[C@@H]3C[C@@H](O)CC(=O)O3)[C@H]21 | 3.35 µM (active) and 14.8 µM (active) | 33.2 µM (active) |  |  | 18.7 µM (active) | 2.37 µM (active) and 2.96 µM (active) | 7.7 µM (active) and 21.5 µM (active) |  | 8.41 µM (active) and 14.8 µM (active) | 2.66 µM (active) and 4.69 µM (active) | inactive |  | inactive |  | 5.22 µM (active) | inactive | 1.38 µM (active) and 1.93 µM (active) | 6.17 µM (active) and 10.9 µM (active) | inactive | 
6 | O=C1CCc2cc(OCCCCc3nnnn3C3CCCCC3)ccc2N1 | inactive |  | inactive | inactive | inactive | inactive | inactive |  | inactive | inactive | inactive | inactive | inactive |  |  | inactive | inactive | inactive | inactive | 
7 | Cc1ccccc1C(C(=O)NC1CCCC1)N(C(=O)Cn1cnc2ccccc21)c1cccc(F)c1 (configuration not stated) | inactive |  |  | inactive | inactive |  | inactive |  |  | inactive | inactive | inactive |  |  |  | inactive |  |  |  | 
8 | C[C@]12CC[C@H](O)CC1=CC[C@@H]1[C@H]2CC[C@]2(C)C(c3cccnc3)=CC[C@H]12 |  | inactive | inactive |  | inactive |  | inactive | inactive | inactive | inactive | inactive | inactive | inactive |  |  | inactive | inactive | inactive | inactive | inactive
9 | CC(C)(Sc1ccc(CCN(CCCCC2CCCCC2)C(=O)NC2CCCCC2)cc1)C(=O)O |  | 23.5 µM (active) | 21.7 µM (active) | 20.9 µM (active) | inactive | 23.5 µM (active) |  | 14.8 µM (active) | inactive |  | inactive | inactive |  |  |  | 20.9 µM (active) |  | inactive |  | 18.7 µM (active)
10 | CCCC(CCC)C(=O)O | inactive |  | inactive | inactive | inactive | inactive | inactive | inactive | inactive | inactive | inactive | inactive | inactive |  |  | inactive | inactive | inactive | inactive | 
11 | NC(N)=NC(=O)c1nc(Cl)c(N)nc1N | inactive |  | inactive | inactive | inactive | inactive |  |  | inactive | inactive | inactive | inactive | inactive | inactive | 1.17 µM (active) | inactive | inactive | inactive | inactive | 
12 | Nc1ncnc2nc(-c3ccc(N4CCOCC4)nc3)cc(-c3cccc(Br)c3)c12 | inactive |  |  | inactive |  | inactive |  |  |  | inactive | inactive |  |  |  |  |  |  |  |  | 
13 | Cc1ccnc(NS(=O)(=O)c2ccc(NC(=O)Nc3ccc(S(=O)(=O)Nc4nccc(C)n4)cc3)cc2)n1 | 16.6 µM (active) |  | 10.9 µM (active) | 14.8 µM (active) | inactive |  |  | inactive | inactive | inactive | inactive | inactive | inactive |  |  |  | 24.3 µM (active) | inactive | inactive | 
14 | C[C@@H]1CN(Cc2ccc(F)cc2)[C@@H](C)CN1C(=O)c1cc2c(C(=O)C(=O)N(C)C)cn(C)c2cc1Cl |  | 0.0372 µM (active) | inactive |  |  |  |  | 2.64 µM (active) | inactive |  |  |  | 14.8 µM (active) |  |  |  |  |  | 0.833 µM (active) | 14.8 µM (active)
15 | O=C(C=Cc1ccc(/C=C/C(=O)Nc2ccc(C3=NCCN3)cc2)cc1)Nc1ccc(C2=NCCN2)cc1 | inactive |  | inactive | inactive | inactive | inactive | inactive | inactive | inactive | inactive | inactive | inactive | inactive |  |  | inactive | inactive | inactive | inactive | 
